# Columns and labels:
# [1] = qHTS profiling of the MIPE4 collection as inhibitors of Plasmodium falciparum (3D7) proliferation (AID 743344);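 note: scaled between DMSO vehicle wells and 0.29 µM artemisinin as full inhibition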; conditions: P. falciparum 3D7 in erythrocytes, SYBR Green DNA fluorescence, 72 h; at 28.5 µM
# Procedure, shortened: (§1)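 Erythrocytes infected with P. falciparum (0.3% parasitemia, 2.5% hematocrit) incubated with compounds 72 h at 37 C, 5% CO2. Lysis with saponin/Triton buffer containing SYBR Green I, overnight at room temperature in the dark; DNA fluorescence (485/535 nm) normalised to 0.29 uM artemisinin and DMSO.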
# [2] = qHTS profiling of the MIPE4 collection as inhibitors of Plasmodium falciparum (DD2) proliferation (AID 743345); conditions: P. falciparum Dd2 in erythrocytes, SYBR Green DNA, 72 h; at 28.5 µM unless noted
# Procedure, shortened: as §1
# [3] = qHTS profiling of the MIPE4 collection as inhibitors of Plasmodium falciparum (DD2) proliferation (Rep 2) (AID 743346); conditions: P. falciparum Dd2 in erythrocytes, SYBR Green DNA, 72 h; at 28.5 µM
# Procedure, shortened: as §1
SMILES,"parasite growth, % of DMSO control [1]","parasite growth remaining, % of DMSO control (lower = more inhibition) [2]","parasite growth, % of control (lower = inhibition) [3]"
C1=C2CCCN[C@H]2[C@@H]2C[C@H]1[C@@H]1CCCCN1C2,71.7%,84.7%,69.3%
CCN1C[C@]2(OC(=O)c3ccccc3NC(C)=O)CC[C@H](OC)[C@@]34[C@H]5CC6[C@@H](OC)C[C@](O)(C(C[C@@H]23)[C@@H]14)[C@@]5(O)[C@@H]6OC,97%,94%,72.6%
O=C(O)CNC(=O)c1c(O)c2ccccc2n(Cc2ccccc2)c1=O,88%,93.4%,75.1%
O=S(=O)(F)Cc1ccccc1,95.8%,95.2%,85.6%
Cc1ccccc1-n1c(Cn2ncc3c(N)ncnc32)nc2cccc(C)c2c1=O,48.8%,94.1%,37%
CC1(N2CCC(n3c([C@@H]4CCCNC4)nc4ccccc43)CC2)CCCCCCC1,5.01%,11.2%,19.4%
CC(O)=C(C#N)C(=O)Nc1cc(Br)ccc1Br,80.7%,97%,78.2%
CC=C(C)C(=O)N[C@@H](c1ccccc1)[C@@H](O)C(=O)O[C@H]1C[C@@]2(O)[C@@H](OC(=O)c3ccccc3)[C@@H]3[C@]4(OC(C)=O)CO[C@@H]4C[C@H](O)[C@@]3(C)C(=O)[C@H](OC(C)=O)C(=C1C)C2(C)C,4.24%,14%,15.6%
C[C@H]([C@H](O)CCC(C)(C)O)[C@H]1CC[C@@]2(O)C3=CC(=O)[C@@H]4C[C@@H](O)[C@@H](O)C[C@]4(C)[C@@H]3CC[C@]12C,93.7%,99.4%,93.3%
CC(C)(C)[C@]1(O)C[C@@H]2OC(=O)C[C@@]23C(=O)O[C@@H]2OC(=O)[C@H](O)C213 (some centres undefined),95%,99.7%,81.5%
O=c1[nH]c2ccc(Cl)cc2c(N[C@@H]2CN3CCC2CC3)c1-c1nc2ccccc2[nH]1,5.05%,5.74%,8.84%
CCN1CCN(C(=O)Cc2ccc(Nc3ncc(F)c(Nc4ccc(C(=O)Nc5ccccc5Cl)cc4)n3)cc2)CC1,6.35%,7.02%,14.2%
CSCC[C@@H](NC(=O)[C@@H](Cc1ccccc1)NC(=O)CNC(=O)CNC(=O)[C@@H](N)Cc1ccc(O)cc1)C(=O)O,92.2%,49.8%,89.9%
COCC1(CO)C(=O)C2CCN1CC2 (centres undefined),94.3%,85.2%,42%
COc1cc([C@@H]2c3cc4c(cc3[C@@H](O)C3COC(=O)C32)OCO4)cc(OC)c1O (some centres undefined),64.9%,88.5%,64.3%
C[C@]12CC[C@H]3[C@@H](CCC4=CC(=O)CC[C@@]43C)[C@H]1CC[C@H]2O,78.5%,90.8%,93.2%
COc1cccc2c1[C@]13CCN(CC4CC4)[C@H](C2)[C@]1(OC)CCC(=O)C3,98.3%,102%,31.9%
COc1ccc(CC2NCCc3cc(OC)c(OC)cc32)cc1OC (centres undefined),85.9%,85.6%,55.8%
O=C(Oc1ccc([N+](=O)[O-])cc1)N1CCN(Cc2cccc(Oc3ccccc3)c2)CC1,95.8%,92.5%,181%
C[C@]12COC(=O)C[C@@H]1CC[C@@H]1[C@H]2CC[C@@]2(C)[C@H]1CC[C@]2(C)O,89.9%,96.6%,93%
c1cc2c(cc1[C@H]1OC[C@H]3[C@H]1CO[C@H]3c1ccc3c(c1)OCO3)OCO2,104%,91.9%,126%
CC(=CCCC1=CCC(C2=CC(=O)OC2O)OC1O)CCC1=C(C)CCCC1(C)C (centres undefined),15.8%,44.2%,72%
CC(=O)O[C@@]12CO[C@H]1C[C@H](O)[C@@]1(C)C(=O)[C@H](O)C3=C(C)[C@@H](O)C[C@@](O)([C@@H](OC(=O)c4ccccc4)[C@@H]21)C3(C)C,60.1%,94.5%,42.4%
C[C@]12Cc3cn[nH]c3C[C@@H]1CC[C@@H]1[C@H]2CC[C@@]2(C)[C@H]1CC[C@]2(C)O,,90%,54.3%
O=C(NCC1CCOCC1)c1cnc(Nc2ccc(Cl)cc2Cl)nc1C(F)(F)F,52.4%,102%,52.2%

# — PubChem BioAssay (NCATS)
